PAFAH1B3 inh: PAFAH1B3 (human) inhibition | recombinant PAFAH1B3, FP-rhodamine probe, fluorescence polarization | 0.28% of 340,000 active | Q15102 | inhibition, % at 3.39 µM;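 active = inhibition above the screen-wide average of all tested compounds plus 3 SD, cut at about 25% in these data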;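 also: 0% = enzyme with DMSO only and 100% = wells lacking PAFAH1B3 protein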
Target sequence (Q15102 whole entry, looked up): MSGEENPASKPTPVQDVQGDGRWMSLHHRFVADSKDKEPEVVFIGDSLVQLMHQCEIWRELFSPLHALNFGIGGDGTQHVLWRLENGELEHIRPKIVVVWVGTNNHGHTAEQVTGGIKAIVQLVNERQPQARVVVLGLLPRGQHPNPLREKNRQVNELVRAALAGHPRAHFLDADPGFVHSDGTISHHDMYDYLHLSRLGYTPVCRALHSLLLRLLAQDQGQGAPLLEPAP
PAFAH2 FP inh: PAFAH2 (human) inhibition | Q99487 | recombinant PAFAH2, FP-rhodamine activity probe, fluorescence polarization | inhibition, % at 3.39 µM | 0.99% of 340,000 active;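 active = inhibition above the mean over all tested compounds plus 3 SD, cut at about 30% in these data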;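 also: inhibitors block probe labeling of enzyme so polarization drops; 0% = enzyme with DMSO and 100% = wells lacking PAFAH2 protein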
EBNA-1 inh: blocks EBNA-1 binding to DNA; EBNA-1 DNA binding, fluorescence polarization; inhibition, % at 14.8 µM; 0.34% of 300,000 active; in the data active = inhibition above about 28%
ZTA DNA inh: blocks Epstein-Barr virus ZTA, an EBNA-1 counter-screen; P03206; ZTA-DNA binding, fluorescence polarization; inhibition, % at 11 µM; 0.15% of 320,000 active; AID 2234; in the data active = inhibition above about 33%
Target sequence (P03206 whole entry, looked up): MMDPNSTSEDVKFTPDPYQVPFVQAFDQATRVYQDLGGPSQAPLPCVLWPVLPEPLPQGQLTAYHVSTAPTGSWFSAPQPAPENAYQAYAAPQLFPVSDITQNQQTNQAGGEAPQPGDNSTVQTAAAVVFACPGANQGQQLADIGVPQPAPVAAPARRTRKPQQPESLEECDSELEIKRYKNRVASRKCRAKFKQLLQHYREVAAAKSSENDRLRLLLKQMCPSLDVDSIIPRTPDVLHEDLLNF
PAFAH1B2 inh: inhibitors of human PAFAH1B2; P68402; recombinant PAFAH1B2, FP-rhodamine activity probe, fluorescence polarization; inhibition, % at 3.39 µM; 1.2% of 340,000 active; AID 492953;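 active = inhibition above the mean of all tested compounds plus 3 SD, cut at about 24% in these data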;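 also: 0% = enzyme with DMSO and 100% = wells lacking PAFAH1B2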
Target sequence (P68402 whole entry, looked up): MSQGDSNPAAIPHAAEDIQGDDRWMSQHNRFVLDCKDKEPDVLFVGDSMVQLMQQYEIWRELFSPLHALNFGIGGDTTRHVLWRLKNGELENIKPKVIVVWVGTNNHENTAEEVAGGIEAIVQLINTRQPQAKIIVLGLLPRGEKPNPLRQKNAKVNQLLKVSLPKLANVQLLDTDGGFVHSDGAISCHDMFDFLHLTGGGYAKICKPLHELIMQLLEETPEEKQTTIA
rCAG binder-1: r(CAG) repeat RNA binding. TO-PRO-1 dye displacement fluorescence. inhibition, % at 3 µM. 1.3% of 370,000 active. AID 651821;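 active = inhibition above the plate cutoff, the mean of all test compounds on that plate plus 3 SD, cut at about 35% in these data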;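 also: 0% = DMSO alone and 100% = 100 µM mitoxantrone as full dye displacement; higher means more dye released from RNA so lower well fluorescence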
rCAG binder conf: r(CAG) RNA repeat binding, confirmation | shares compounds with rCAG binder-1 | TO-PRO-1 dye displacement fluorescence | AID 652065 | inhibition, % at 3 µM | 70% of 4,300 active;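 active = inhibition above a per-plate cutoff, the mean inhibition of sample wells plus 3 SD, cut at about 35% in these data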;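 also: loss of TO-PRO-1 fluorescence as compound displaces dye from 1x1 AA loop RNA; 0% = DMSO only wells and 100% = 100 µM mitoxantrone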
dCAG dye counter: disrupts DNA CAG TO-PRO-1 complex, flagging rCAG hits | shares compounds with rCAG binder-1 | d(CAG) DNA oligo TO-PRO-1 dye displacement, fluorescence | inhibition, % at 3 µM | 94% of 4,300 active | AID 652068;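 active = inhibition above its plate's cutoff, the mean test-well inhibition plus 3 SD, cut at about 4.8% in these data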;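 also: 0% = DNA dye mix with DMSO and 100% = 100 µM mitoxantrone; hits displace the dye from DNA and so lower well fluorescence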
dCAG dye DR: DNA CAG dye complex inhibition, dose response counter-screen. shares compounds with rCAG binder-1. 20% of 250 active. AID 686960. IC50, µM. DNA CAG/GTC duplex TO-PRO-1 dye displacement fluorescence; in the data active = IC50 below about 10 µM
dCAG TOPRO ctr: inhibits DNA CAG/GTC TO-PRO-1 complex, rCAG binder counter-screen. IC50, µM. AID 720649. 80% of 30 active. shares compounds with rCAG binder-1. d(CAG) DNA duplex TO-PRO-1 dye displacement, fluorescence
rCAG binder-2: binds r(CAG) RNA repeats in late stage dose response. AID 720651. 100% of 30 active. IC50, µM. r(CAG) RNA TO-PRO-1 dye displacement, fluorescence. shares compounds with rCAG binder-1
* hit, by the source's call; x = no result shown. Rows were chosen to be rich in hits. Some 2.9% of all compounds tested hit in one or more screens of this group. Unless noted, no rule for the calls is given here.

SMILES	PAFAH1B3 inh	PAFAH2 FP inh	EBNA-1 inh	ZTA DNA inh	PAFAH1B2 inh	rCAG binder-1	rCAG binder conf	dCAG dye counter	others
Cc1ccccc1NC(=O)c1ccc2c(c1)C(=O)N(CC(C)C)C2=O	10.2	-0.1	-4.8	2.8	4.6	-1.4	x	x
CC(C)CC(=O)Nc1nnc(-c2ccco2)s1	12.4	3.8	8.0	6.4	9.8	1.3	x	x
CCCN(C(=O)c1cn(CCC)c2ccccc12)c1ccc(Oc2cccnc2)cc1	x	x	x	x	x	2.3	x	x
COc1cccc(OC(C)CCN2CCC(C(O)(c3ccccc3)c3ccccc3)CC2)c1 (stereo not drawn)	x	x	x	x	x	2.7	x	x
CCOc1cc(/C=C\c2nc(O)c([N+](=O)[O-])c(=O)[nH]2)ccc1OC(C)CC (stereo not drawn)	4.3	3.2	4.5	3.5	0.7	44.7*	45.7*	9.5*	dCAG dye DR=>29.9
O=C(NNS(=O)(=O)c1cccc(Cl)c1)c1cc(-c2ccc(F)cc2)nc2ccccc12	-5.9	-4.3	-6.9	13.6	39.9*	43.8*	44.0*	15.0*
CCN(c1ccc(OC)cc1)S(=O)(=O)c1nnc(NC(=O)COc2ccc(F)cc2)s1	5.8	7.7	6.5	7.4	13.2	56.0*	57.0*	21.4*	dCAG dye DR=>29.9;dCAG TOPRO ctr=5.52*;rCAG binder-2=1.82*
CC(=O)NS(=O)(=O)c1cccnc1Nc1ccc(Cl)c(Cl)c1	3.5	5.7	-4.3	-2.5	17.0	36.7*	37.5*	14.0*
C=CCC[C@H](Cc1ccc(F)cc1)C(=O)OC[C@@H](NC(=O)[C@H](CC=C)CC(=O)NCCO)c1ccccc1	4.0	-1.3	x	x	4.2	-6.7	x	x
O=C(O)c1ccc(N/N=C/c2cn(Cc3ccccc3F)c3ccccc23)cc1	14.2	9.5	1.8	21.1	8.2	77.8*	80.5*	45.0*
COc1cc(/C=C2\C(=N)N3N=C(S(C)(=O)=O)SC3=NC2=O)cc(OC)c1OCCOc1ccccc1C	-0.8	-16.2	25.0	6.3	1.0	55.5*	92.5*	81.3*
Cc1cc(=O)[nH]c(SCC(=O)Nc2ccc(F)c(F)c2)n1	x	x	x	x	x	4.0	x	x
CCCCC[C@@H]1C=C(C(=O)O)[C@H](c2ccc(C)cc2)N1S(=O)(=O)c1ccc(C)cc1	8.8	1.3	x	x	16.5	73.7*	52.7*	17.7*
O=c1oc2c(-c3ccc([N+](=O)[O-])cc3)cc(O)cc2s1	9.7	-9.1	-9.9	-0.1	-1.9	40.2*	9.3	7.7*
COc1cc(/C=C2/CCC/C(=C\c3cc(O)c(OC)c(Cl)c3)C2=O)cc(Cl)c1O	-14.7	-5.7	-5.2	-12.5	-7.5	38.0*	30.2	10.1*
COc1ccc(/C=C2\SC(=Nc3ccccc3Cl)NC2=O)c(OC)c1	x	x	x	x	x	38.8*	45.6*	12.5*
COc1ccc(/C=N/NC(=O)c2nn(-c3ccccc3)c(=O)c3c(N)scc23)cc1	5.9	2.9	-5.2	-8.9	5.4	42.4*	27.9	17.9*
O=[N+]([O-])c1ccc(NN=Cc2cccc3ccccc23)cc1	2.5	7.0	x	x	2.8	6.1	x	x
CCOC(=O)Cc1csc(NC(=O)Nc2ccc(Cl)cc2)n1	3.1	7.8	-14.0	0.2	5.0	39.8*	43.2*	16.9*
O=S(=O)(c1ccc(Cl)s1)N1CCCCC1	2.8	1.5	-17.4	-16.3	10.9	-3.6	x	x
CCc1ccc(NC(=O)C(CC)Sc2nc3ccsc3c(=O)n2CCC(=O)O)cc1 (stereo not drawn)	10.7	8.0	-2.4	-9.5	2.7	37.9*	23.4	4.4*
Cc1noc(NS(=O)(=O)c2ccc(NC(=O)C34CC5CC(C3)CC(n3cnc(Br)n3)(C5)C4)cc2)c1C	-11.2	1.9	-2.7	5.5	1.0	41.5*	28.7	7.6*
CCc1nnc(NS(=O)(=O)c2ccc(NC(=O)c3ccc(S(=O)(=O)N(CC)CC)cc3)cc2)s1	3.5	-3.5	15.3	9.1	0.8	75.6*	66.7*	28.6*
COc1ccc(/C=N/NC(=O)c2cc(-c3ccccc3)nc3ccccc23)c(C(=O)O)c1OC	2.4	-2.1	15.1	5.8	8.3	16.3	x	x
Cc1noc(NS(=O)(=O)c2ccc(NC(=O)c3cccc(S(=O)(=O)Nc4ccccc4F)c3)cc2)c1C	8.8	6.4	x	x	2.0	34.6*	26.6	7.8*
SMILES	PAFAH1B3 inh	PAFAH2 FP inh	EBNA-1 inh	ZTA DNA inh	PAFAH1B2 inh	rCAG binder-1	rCAG binder conf	dCAG dye counter	others
O=[N+]([O-])c1cccc(S(=O)(=O)NCCc2cccs2)c1	5.6	4.5	6.3	3.6	10.4	-1.7	x	x
Cc1onc(-c2ccccc2)c1C(=O)NC(=S)NNC(=O)c1cc(-c2ccc(F)cc2)n[nH]1	9.5	2.0	-4.9	3.9	3.1	67.8*	71.3*	30.9*	dCAG dye DR=>29.9
COc1ccc(-c2csc(NC(=S)NC(=O)c3cccs3)n2)cc1OC	8.1	3.4	x	x	-2.7	30.9	x	x
Cc1cc(C)c(NS(=O)(=O)c2ccccc2)c(C)c1	-2.3	-2.7	x	x	-0.4	1.1	x	x
O=C(C1=C(O)C(=O)N(c2nc3ccc(Cl)cc3s2)C1c1ccco1)c1ccco1 (stereo not drawn)	12.1	28.0	x	5.7	7.3	67.8*	71.8*	32.6*	dCAG dye DR=3.47*;dCAG TOPRO ctr=2.89*;rCAG binder-2=1.31*
COCCCNC(=O)C[C@H]1C[C@@]2(C(=O)OC)C(=C[C@H](COCc3ccccc3)O[C@@H]2C)N(CCc2ccc(OC)c(OC)c2)C1=O	x	x	x	x	x	-0.5	x	x
Cc1ccc(S(=O)(=O)N(CC(=O)Nc2ccccc2C(=O)O)c2ccccc2C)cc1	16.5	2.5	-21.5	3.3	2.8	57.6*	49.7*	15.1*
Cc1cc(C)c(S(=O)(=O)/N=C2\C=C(Nc3ccc(C(=O)O)cc3)C(=O)c3ccccc32)c(C)c1	59.7*	36.1*	-13.4	5.3	26.1*	84.5*	80.8*	49.9*
COc1cc(/C=C2\CCC/C(=C\c3ccc(O)c(OC)c3)C2=O)ccc1O	5.7	-5.3	-1.1	18.0	-1.7	22.0	x	x
COC(=O)c1cc(-c2cccc(OCc3ccccc3)c2)c(=O)n2c1CCC2	x	x	x	x	x	4.7	x	x
CSc1nnc(-c2cccs2)n1-c1ccccc1	2.4	1.1	-2.6	-2.4	5.8	-2.2	x	x
Cc1[nH]n(-c2ncc(-c3ccccc3)s2)c(=O)c1C(c1ccc(Br)cc1)C(C#N)C#N (stereo not drawn)	11.3	29.6	-4.9	-3.4	1.7	56.6*	80.1*	50.3*
COC(=O)C1=C(C)N(Cc2cccc(C(F)(F)F)c2)C(=NCC2CC2)NC1c1ccccc1 (stereo not drawn)	x	x	x	x	x	6.9	x	x
OC(c1ccccc1)(c1ccccc1)C1CCN(CCCOc2ccc(-c3cccnc3)cc2)CC1	x	x	x	x	x	4.2	x	x

From PubChem BioAssay
